Test results reported in PubChem BioAssay (EPA / NIEHS).
Inconclusive results are not listed. Activity calls are given as the source filed them. Rule for the calls: active = hit-call score of the fitted dose curve at least 0.9, where 1 is the maximum; inconclusive = response in the unintended direction; inactive = score below 0.9.

molecular target: human Matrix Metalloproteinase-9 (MMP9), MMP9 (gene 4318) (UniProt P14780); assay: NVS_ENZ_hMMP9: NovaScreen (NVS) Enzymatic Assay for human Matrix Metalloproteinase-9 (MMP9) (AID 2283190);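 note: active means inhibition seen as loss of fluorescence signal versus DMSO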
Sequence (P14780 whole entry, looked up): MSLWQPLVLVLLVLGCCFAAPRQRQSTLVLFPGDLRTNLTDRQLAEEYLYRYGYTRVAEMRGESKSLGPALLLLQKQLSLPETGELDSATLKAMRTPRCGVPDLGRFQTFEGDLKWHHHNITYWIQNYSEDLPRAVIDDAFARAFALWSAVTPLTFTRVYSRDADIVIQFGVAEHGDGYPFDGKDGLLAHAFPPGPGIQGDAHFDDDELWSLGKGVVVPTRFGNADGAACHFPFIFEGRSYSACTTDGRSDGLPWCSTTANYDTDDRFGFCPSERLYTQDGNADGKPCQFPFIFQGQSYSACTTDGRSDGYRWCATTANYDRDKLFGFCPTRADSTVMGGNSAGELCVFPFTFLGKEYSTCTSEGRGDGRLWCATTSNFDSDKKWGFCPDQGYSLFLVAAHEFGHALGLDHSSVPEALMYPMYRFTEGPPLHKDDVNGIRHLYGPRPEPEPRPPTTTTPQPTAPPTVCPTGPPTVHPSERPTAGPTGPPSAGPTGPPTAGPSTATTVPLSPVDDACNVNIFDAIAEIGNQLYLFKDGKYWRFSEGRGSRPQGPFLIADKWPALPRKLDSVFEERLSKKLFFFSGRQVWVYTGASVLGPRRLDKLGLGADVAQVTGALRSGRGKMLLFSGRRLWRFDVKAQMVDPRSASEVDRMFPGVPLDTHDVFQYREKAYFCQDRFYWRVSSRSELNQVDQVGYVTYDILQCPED
Experimental: NVS_ENZ_hMMP9 is a biochemical, single-readout assay that uses extracted gene-proteins in a cell-free assay. Measurements were taken 1 hour after chemical dosing in a 96-well plate.NVS_ENZ_hMMP9 is one of one assay component(s) measured or calculated from the NVS_ENZ_hMMP9 assay. It is designed to make measurements of enzyme activity, a form of enzyme reporter, as detected with fluorescence intensity signals by Fluorescence technology.Data from the assay component NVS_ENZ_hMMP9 was analyzed into 1 assay endpoint. This assay endpoint, NVS_ENZ_hMMP9, was analyzed in the positive analysis fitting direction relative to DMSO as the negative control and baseline of activity. Using a type of enzyme reporter, loss-of-signal activity can be used to understand changes in the enzymatic activity as they relate to the gene MMP9. Furthermore, this assay endpoint can be referred to as a primary readout, because this assay has produced multiple assay endpoints where this one serves a enzymatic activity function. To generalize the intended target to other relatable targets, this assay endpoint is annotated to the protease intended target family, where the subfamily is matrix metalloproteinase.
Binding assays used specific radioligands (tritiated, iodinated) with non-radioactive competitive displacement ligands in agonist or antagonist protocols (as indicated) and various reference compounds and inhibitors to titrate specific binding to receptors and transporters. Most enzyme assays (CYPs, kinases, phosphatases, proteases, HDACs) used recombinant protein and specific substrates (fluorescence mostly, some colorimetric and radioactive) and inhibitors, followed by a biochemical separation of substrate and product. All assays for the biochemical HTS were initially run in duplicate at a single concentration (10 uM for CYP450 assays and 25 uM for all others). […] Each assay was run with positive and negative controls, and concurrent controls on every plate. The follow-up (secondary) screen tested active chemical-pairs in concentration series, as well as a few additional assays not tested in the primary screen, some selected negative inactives, and several cases re-run in the concentration series for confirmatory purposes.

Structure (SMILES)	outcome	AC50
COCCOCCOCCOC	inactive	
O=C(O)CCN(C1(C(=O)NO)CCCC1)S(=O)(=O)c1ccc(Oc2ccc(F)cc2)cc1		0.00365 µM (active)
COC(=O)CC(=O)OC	inactive	
Fc1ccccc1[C@@H](F)COC1CCC(Nc2ncnc3[nH]ncc23)CC1 (stereo partly specified)	inactive	
CNS(=O)(=O)c1cc(C(=O)N2CCC(CCN3C4CCC3CC(n3c(C)nc5ccccc53)C4)(c3cccc(F)c3)CC2)c(Cl)cc1F (stereo unspecified)		8.37 µM (active)
CCCCC(CC)COC(=O)c1ccc(C(=O)OCC(CC)CCCC)cc1 (stereo unspecified)	inactive	
CCc1cc(SCc2sc(-c3ccc(C(F)(F)F)cc3)nc2CN2CCN(c3ccc(OC)cc3)CC2)ccc1OCC(=O)O		8.8 µM (active)
NC(=O)NO	inactive	
CCOC(=O)c1ccc(C2CCC(NC[C@H](O)COc3ccc(O)c(NS(C)(=O)=O)c3)CC2)cc1 (stereo partly specified)		12.7 µM (active)
CC[C@H](C)C(=O)O[C@H]1C[C@@H](C)C=C2C=C[C@H](C)[C@H](CC[C@@H]3C[C@@H](O)CC(=O)O3)[C@H]21	inactive	
O=C(O)c1cc(N=Nc2ccc(S(=O)(=O)Nc3ccccn3)cc2)ccc1O		7.16 µM (active)
